We go through 17 compounds from PubChem BioAssay AID1076 (NMMLSC, 2008).

Unmarked numbers belong to inactive results. Calls of active or inactive are those of the source.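 How the source made its calls: active means cell event count below 40, meaning activity score above 60 where score is 100 minus count; inactive means the rest.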

The assay in a line: cytotoxicity in LNCaP prostate cells – cell-based, cell event count, single point, cytotoxicity control for prostate differentiation activator project, confirmation (AID 1076).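 Further: counts scatter-gated live cells after medium removal discards detached dead cells.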 The following applies: LNCaP cell loss, flow cytometry event count, 4 d; at 100 µM; hits give low values. (A flow cytometer gives signals particle by particle.)
In the case of `CCOC(=O)N1CCN(C(=O)CN(c2cccc(C(F)(F)F)c2)S(=O)(=O)c2ccccc2)CC1`, the cell event count was 137.
For `Nc1ccc(-n2ccnc2)cc1` the value was 173; for `Cc1cc(C)n2nc(SCC(=O)Nc3ccc(F)cc3)nc2n1`, 226.
Regarding `Cc1cccc(-c2nc(CN3CCCC(C(=O)NC4CCCC4)C3)c(C)o2)c1` (configuration not stated), the cell event count was 29.
For `Cc1ccc(C)c(N2CCN(CCCNC(=O)Cn3cc4c(n3)CCC(C)C4)CC2)c1` (configuration not stated) the value was 5.
As for `Cc1ccc(C)c(N2CCN(CCCNC(=O)Cn3cc4c(n3)CCCCC4)CC2)c1`, the cell event count was 3 (active).
Consider `COC(=O)c1[nH]c2c(c1C)C(=O)CCC2`, for which the cell event count was 387.
As to `CC(C)Cc1nc2oc3c(N4CCN(CCO)CC4)ncnc3c2c2c1CCCC2`, the cell event count is 3.
`CCN1CCCC1CNC(=O)c1cc2c(-c3cccc(OC)c3)nn(C)c2s1` (configuration not stated): the cell event count was 25.
With `CN1CCN(c2oc(COc3ccc(-c4ccccc4)cc3)nc2C#N)CC1`, the cell event count is 5.
For `COC(=O)Nc1sc2c(c1C(N)=O)CCCCCC2` the value was 80.
As to `COc1ccc(-c2cc(-c3ccc(F)cc3)nc(N3CCN(C)CC3)n2)cc1`, the cell event count was 3.
For `CCN(CC)CCCNC(=O)c1cc(-c2ccc(Cl)c(Cl)c2)on1` the value was 22; for `Cc1sc(CO)c(Sc2ccccc2)c1C(=O)O`, 324.
For `CCN(CC)CCNC(=O)c1cc2c(-c3ccc(Cl)cc3)nn(C)c2s1` the value was 25 (active); for `CCCN(CCC)CCNC(=O)C1CCN(Cc2nc(-c3ccc(Cl)cc3)oc2C)CC1`, 55.
In the case of `Cc1nc2c3cnn(-c4ccccc4)c3ncn2n1`, the cell event count is 159.
